Reference: PubChem BioAssay (NCI)
About 83,000 compounds went through this panel and 20% of them were active in at least one assay; those are over-represented in the sample as a whole.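 Step 1: grow cells in 96-well plates. Step 2: add test compound at a single concentration. Step 3: incubate 48 h. Step 4: record percent growth.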 Unmarked numbers belong to inactive results. The source made the active and inactive calls. Rule for the calls: active = growth percent below 10; inactive = the rest.

Tests used:
Assay in all cases: NCI-60 one-dose screen, 48 h (100 = growth as untreated, 0 = no growth, -100 = all killed)
Details in all cases: 10 µM unless noted
[1] = tested on: NCI-H23 lung
[2] = tested on: NCI-H226 lung
[3] = tested on: NCI-H322M lung
[4] = tested on: HOP-62 NSCLC
[5] = tested on: NCI-H460 lung
[6] = tested on: HOP-92 NSCLC
[7] = tested on: NCI-H522 lung
[8] = tested on: A549/ATCC NSCLC
[9] = tested on: 786-0 renal
[10] = tested on: COLO 205 colon

SMILES | growth [1] [%] | growth [2] | growth [3] [%] | growth [4] [%] | growth [5] | growth [6] | growth [7] | growth [8] [%] | growth [9] | growth [10]
Cc1nn(-c2ccccc2)c(Cl)c1/C=N\N=c1/sc2ccccc2n1C | 100 | 105% | 97.5 | 93.1 | 107% | 84.5% | 97.7% | 85.1 | 92.6% | 109%
Nc1c(S(=O)(=O)O)cc2c3c(cccc13)C(=O)OC2=O | 94.9 | 105% | 107 | 93.9 | 105% | 90.7% | 104% | 116 | 102% | 111%
Cn1c(-c2c(N)n(CCCN3CCOCC3)c3nc(C#N)c(C#N)nc23)nc2ccccc21 | 93.2 | 89.7% | 78.1 | 76.4 | 106% | -6.11% (active) | 77.4% | 86.8 | 23.3% | 70%
CC(C)(C)CC(C)(C)n1nnnc1C(NC12CC3CC(CC(C3)C1)C2)c1ccccc1 (stereo not given) | 90.8 | 84.2% | 105 | 101 | 94.5% | 87% | 74% | 80.7 | 86.3% | 122%
CCN1C(=O)/C(=C/C(=O)OC)S/C1=N\NC(=O)c1cc2ccc1/C=C\c1ccc(cc1)/C=C\2 | 99.6 | 92.7% | 92.3 | 101 | 104% | 81.6% | 59.7% | 96.6 | 90.6% | 108%
CCOC(=O)C1=C(C)NC(SCc2cc(=O)oc3ccc(F)cc23)=N[C@@H]1c1cccc2ccccc12 | 94.3 | 103% | 102 | 90.8 | 105% | 86.7% | 84.8% | 98.9 | 93.4% | 108%
C[C@H](c1nc2ccc(N)cc2[nH]1)[C@H]1CC[C@H]2[C@@H]3CCC4=CC(=O)CC[C@]4(C)[C@H]3CC[C@]12C | 85.8 | 91% | 91.7 | 96.2 | 97.1% | 43.9% | 84.3% | 96.7 | 59.4% | 81.4%
CCN1Cc2nc3sc(C)c(C)c3c(=O)n2C=C1C | 46.8 | 77.8% | 69 | 32.6 | 115% | -14.7% (active) | 38.5% | 86.8 | 16.8% | 111%
Cc1ccc(C(=O)/C(=C/c2ccc([N+](=O)[O-])cc2)SCc2ccc(Cl)cc2)cc1 | 61.8 | 76.3% | 75.5 | 100 | 74.6% | 92% | 63.1% | 67.9 | 52.1% | 82.7%
O=C(/C=C(/C=C/c1csc2ccccc12)OB(F)F)/C=C/c1csc2ccccc12 | 23 | 27.9% | 96.9 | 90.7 | 66.7% | 44.6% | 2.34% (active) | 70.1 | -2.14% (active) | -2% (active)
O=S(=O)(NCCCNc1nccc(-c2c(-c3cccc(F)c3)nc3sccn23)n1)c1cccc2ccccc12 | 66.2 | 36.8% | 81.6 | 80.7 | 19.8% | 94.6% | 56.3% | 45.6 | 52.9% | 21.5%
CN(C)CCn1c2ccc(Br)cc2c2nc3ccccc3nc21 | 36.1 | 41.9% | 35.2 | 25.1 | 12.6% | 49.6% | 29.8% | 17.4 | 33.7% | 9.69% (active)
COc1cccc(-c2nc3occn3c2-c2ccnc(NCCNS(=O)(=O)c3ccc(C(F)(F)F)cc3)n2)c1 | 98.2 | 75.8% | 98.9 | 119 | 88% | 95.9% | 86.6% | 87.9 | 79.5% | 77.7%
COc1ccc2c(c1)oc1c(C)c3c(c(C)c12)C(=O)N(N)C3=O | 50.4 | -11.6% (active) | 32.3 | 14.8 | 8% (active) | 29% | 49.5% | 24.1 | -39.6% (active) | 39.5%
COc1cc(/C=C\C(=O)O)ccc1OCc1ccccc1 | 100 | 80.2% | 117 | 99 | 105% | 86.1% | 83.6% | 82.3 | 109% | 108%
O=C(Cn1c(C(=O)c2ccccc2)nc2ccccc21)c1ccc(F)cc1 | 67.3 | 84% | 75 | 78.2 | 98.6% | 77.3% | -9.34% (active) | 79.3 | 75.9% | 119%
O=C1Nc2cc(-c3ccc(NC(=O)C4CC4)cc3)ccc2/C1=C/c1ccc[nH]1 | 61.3 | 101% | 86.2 | 104 | 61.4% | 129% | 92.5% | 107 | 105% | 117%
COC(=O)C(CC=O)C(=O)C(=O)Nc1cccc(C(F)(F)F)c1 (stereo not given) | 101 | 98.7% | 97.3 | 82.2 | 98.6% | 95.1% | 87.2% | 78.1 | 107% | 110%
O=C1c2ccccc2C(=O)c2c([N+](=O)[O-])ccc(Cl)c21 | 89.3 | 102% | 99.7 | 111 | 101% | 76.5% | 59.2% | 93.7 | 96.6% | 116%
N#Cc1c(NC(=O)NCc2ccccc2)sc2c1CCCCC2 | 37.5 | 22.5% | 44.9 | 34.2 | 0.445% (active) | 44.8% | 12.1% | 25.5 | 26.3% | 2.15% (active)
C=C1C(=O)O[C@H]2[C@H]1CC/C(COC(=O)NCCc1c[nH]c3ccc(OC)cc13)=C\CC[C@@]1(C)O[C@@H]21 | 73.9 | 51% | 87.2 | 83.4 | 69.4% | -8.74% (active) | -74.2% (active) | 64.2 | -35.4% (active) | -47.2% (active)
COc1cc2c(c(OC)c1OC)-c1ccc(NNC(=S)N(Cc3cccc(C[N+](Cc4cccc(CNC56CC7CC(CC(C7)C5)C6)c4)(Cc4cccc(CNC56CC7CC(CC(C7)C5)C6)c4)Cc4cccc(CN(C(=S)NNc5ccc6c(cc5=O)[C@@H](NC(C)=O)CCc5cc(OC)c(OC)c(OC)c5-6)C56CC7CC(CC(C7)C5)C6)c4)c3)C34CC5CC(CC(C5)C3)C4)c(=O)cc1[C@@H](NC(C)=O)CC2 (stereo not given in full) | 20.7 | -8.38% (active) | 49.6 | 48.6 | 2.48% (active) | -5.87% (active) | -22.8% (active) | 20.9 | 11% | -56.9% (active)
CCOC(=O)/C(C#N)=C1/NNC(=Nc2cccnc2)S1 | 97.7 | 96.2% | 105 | 90.8 | 99.3% | 93.9% | 85.3% | 85.3 | 98% | 103%
Cc1ccc(/C=N/NC(=O)CSc2nc3ccccc3c(=O)n2Cc2ccc(S(N)(=O)=O)cc2)cc1 | 91.5 | 84.6% | 102 | 85.7 | 98.5% | 109% | 42.5% | 85.9 | 99.3% | 105%
CC(=O)CCC(=O)OCc1cc(=O)c(O)co1 | 92.8 | 109% | 98.2 | 105 | 112% | 105% | 96% | 101 | 99.8% | 125%
COc1ccc(C(=O)CC#N)cc1 | 107 | 98% | 120 | 122 | 108% | 119% | 113% | 104 | 107% | 117%
